PubChem BioAssay (EPA / NIEHS)
Where “and” joins values, the source holds several entries; their conditions need not be identical. Equal entries are not always repeated. Calls of active or inactive are those of the source. The calls were made as follows: active = hit-call score of the fitted dose curve at least 0.9, where 1 is the maximum; inactive = score below 0.9.

assay: ATG_CMV_CIS: Attagene CIS-FACTORIAL HepG2 Assay for human CMV (Internal Marker) (AID 2282928); settings: HepG2 CMV promoter reporter, transcription factor profiling; actives raise or lower the signal;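 also: endpoint acts as a background internal control marker rather than a target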
Method in brief: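 Reporter transcripts from transfected HepG2 cells are isolated after 24 h of chemical dosing, reverse-transcribed and amplified. Fragments labeled with 6-FAM are cut with HpaI and quantified by capillary electrophoresis; DMSO defines baseline.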

SMILES | outcome | AC50
Cc1ccc(N=Nc2c(O)ccc3ccccc23)c(C)c1 | inactive | –
CC1CCC(CO)CC1 (centres undefined) | inactive | –
CC1COCc2cc3c(cc21)C(C)(C)C(C)C3(C)C (centres undefined) | inactive | –
Cc1cc(C(=C2C=CC(=Nc3ccc(S(=O)(=O)O)cc3)C=C2)c2ccc(Nc3ccc(S(=O)(=O)O)cc3)cc2)cc(S(=O)(=O)O)c1N | inactive | –
CCCCCCCCCCCC(=O)NCCCN(C)C | inactive | –
C=CC(=O)OCCC(F)(F)C(F)(F)C(F)(F)C(F)(F)C(F)(F)C(F)(F)F | inactive | –
CCOCCOCC | inactive | –
Cc1cc(Cc2cc(C)cc(C(C)(C)C)c2O)c(O)c(C(C)(C)C)c1 | – | 7.15 µM (active)
COc1cc([N+](=O)[O-])ccc1N | inactive | –
O=S(=O)(c1ccc(OCc2ccccc2)cc1)c1ccccc1O | – | 51.6 µM (active)
C[N+](C)(CCCNS(=O)(=O)CCC(F)(F)C(F)(F)C(F)(F)C(F)(F)C(F)(F)C(F)(F)F)CC(=O)[O-] | inactive | –
CCc1cccc(CC)c1NC(=O)C(=O)O | inactive | –
O=C(CC(=O)C(F)(F)C(F)(F)C(F)(F)F)c1cccs1 | – | 50 µM (active)
C=CC(=O)OCCC(F)(F)C(F)(F)C(F)(F)C(F)(F)C(F)(F)C(F)(F)C(F)(F)C(F)(F)F | inactive | –
CCCCCCc1ccc(N)cc1 | inactive | –
COc1ccccc1NC(=O)c1cc2ccccc2cc1O | – | 100 µM (active)
O=C1OC(=O)c2cc(-c3ccc4c(c3)C(=O)OC4=O)ccc21 | inactive | –
Cc1cc(C(C)(C)C)c(O)c(C(C)(C)C)c1 | – | 25.3 µM (active) and 60 µM (active)
CC1=CC(=O)c2ccccc2C1=O | inactive | –
CCCCCCCCCCCC | inactive | –
COc1ccc(C#N)cc1 | inactive | –
O=C(C=C(O)C(F)(F)F)C(F)(F)F | inactive | –
CC(C)CCOCCC(C)C | inactive | –
CCCCCCCCCCCCCCCC(=O)OC | inactive | –
